In PubChem BioAssay AID1159580 (chemical genetic matrix, 2015):
The whole screen tested about 5,500 compounds, of which about 2,000 (36%) were called active. Inconclusive results (about 18%) are left out. Rule as the data show it: active = normalized growth mostly below about 0.91 (no sharp cut-off); inconclusive = no clear call, values can overlap the other calls; inactive = mostly above about 0.92. Some of the results follow.

Assay: chemical genetic growth profiling, strain panel (AID 1159580);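 also: tested at 20 µM; growth read once vehicle control cultures reached saturation at 30 °C; 1 = growth at the plate median or of vehicle wells; lower values mean less growth of the strain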
Details: S. cerevisiae deletion strains, growth OD

Measured: normalized growth

CCCS(=O)(=O)c1c(C)c(C)n(Cc2ccccc2)c1N
inactive: locus YAL013W, strain DEP1, active compounds read low 1.02 | locus YBR229C, strain ROT2, active compounds read low 1.01 | locus YDL101C, strain DUN1, active compounds read low 0.972 | locus YDL134C, strain PPH21, active compounds read low 0.999 | locus YDR150W, strain NUM1, active compounds read low 1 | locus YEL061C, strain CIN8, active compounds read low 0.999 | locus YGR078C, strain PAC10, active compounds read low 1 | locus YHR030C, strain SLT2, active compounds read low 1.06 | locus YHR087W, strain rtc3, active compounds read low 1 | locus YJR043C, strain POL32, active compounds read low 0.997 | locus YJR075W, strain HOC1, active compounds read low 0.99 | locus YLR039C, strain RIC1, active compounds read low 1.05 | locus YLR058C, strain SHM2 (second series), active compounds read low 1 | locus YLR262C, strain YPT6, active compounds read low 1.03 | locus YML094W, strain GIM5, active compounds read low 1.04 | locus YMR219W, strain ESC1, active compounds read low 1 | locus YMR263W, strain SAP30, active compounds read low 0.999 | locus YMR307W, strain GAS1, active compounds read low 1.14 | locus YNL153C, strain GIM3, active compounds read low 1 | locus YNL298W, strain CLA4 (second series), active compounds read low 1.02 | locus YNL322C, strain KRE1, active compounds read low 0.999 | locus YNR030W, strain Alg12, active compounds read low 1.02 | locus YOL006C, strain TOP1, active compounds read low 1.2 | locus YPL055C, strain LGE1, active compounds read low 1.06 | locus YPL241C, strain CIN2, active compounds read low 1.1 | locus YPR135W, strain CTF4, active compounds read low 1.15
active: locus YLR085C, strain ARP6, active compounds read low 1.27 [resistant]
